Inconclusive results are not listed. Values without a mark were called inactive. Activity calls are given as the source filed them. Calls follow the shape of the dose curve; as a rule, active = well fitted curve in the direction sought with a large enough effect; inconclusive = small, poorly fitted or top-dose-only effect, or another doubt; inactive = no such curve, though single readings can be large; an effect the other way counts as inactive or inconclusive.
Assay: qHTS of pediatric cancer cell lines to identify multiple opportunities for drug repurposing: Primary screen for NB-EBc1 cells (AID 1347095)
Conditions: NB-EBc1 neuroblastoma viability, CellTiter-Glo luminescence, 48 h; series mostly up to 46 µM; activity change, negative = cytotoxic: at the top concentration
Summary of the method: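 500-1,000 cells/well; 5 h pre-incubation 37 °C/5% CO2; compound pinned; 48 h; CellTiter-Glo, 15 min RT; luminescence. MIPE 11-pt from 0.78 nM, NPC 8-pt from 0.59 nM final. Bortezomib 2.3 µM final as positive control.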
Potency is read from the fitted curve at half-maximal effect.

SMILES	Potency
CC(C)=CCCC(C)=CCCC(C)=CCSc1ccccc1C(=O)O	5.9 µM (active)
COc1cc(OC2CCN(C)CC2)ccc1Nc1ncc2c(n1)n(C1CCCC1)c(=O)n2C	8.33 µM (active)
COC(=O)[C@]12CCC(C)(C)C[C@@H]1[C@@H]1C(=O)C=C3[C@@]4(C)C=C(C#N)C(=O)C(C)(C)[C@@H]4CC[C@@]3(C)[C@]1(C)CC2	0.264 µM (active)
CN(C)CCCN=c1c2ccccc2n(C)c2[nH]c(=O)n(C)c(=O)c12	0.743 µM (active)
Cn1c(=O)n(-c2ccc(C(C)(C)C#N)cc2)c2c3cc(-c4cnc5ccccc5c4)ccc3ncc21	0.372 µM (active)
COc1cc2c(Oc3ccc4[nH]c(C)cc4c3F)ncnc2cc1OCCCN1CCCC1	4.18 µM (active)
O=C(Nc1nc2cccc(-c3ccc(CN4CCS(=O)(=O)CC4)cc3)n2n1)C1CC1	10.5 µM (active)
O=C(CCCCCCC(=O)Nc1ccc([C@H]2O[C@@H](CSc3nc(-c4ccccc4)c(-c4ccccc4)o3)C[C@@H](c3ccc(CO)cc3)O2)cc1)NO	8.33 µM (active)
CCN1CCN(CC(=O)Nc2ccc(-c3cccc4c(=O)cc(N5CCOCC5)oc34)c3sc4ccccc4c23)CC1	1.18 µM (active)
NCC(=O)Nc1ccc(-n2nc(C(F)(F)F)cc2-c2ccc3c(ccc4ccccc43)c2)cc1	0.833 µM (active)
Cc1cccc(C=NNc2cc(N3CCOCC3)nc(OCCc3ccccn3)n2)c1	1.32 µM (active)
NC1(Cc2ccc(Cl)cc2)CCN(c2ncnc3[nH]ccc23)CC1	11.8 µM (active)
Cn1c2ccccc2c2c3c(c4c5ccccc5n(CCC#N)c4c21)CNC3=O	0.418 µM (active)
Cc1cc(Nc2cc(CN3CCOCC3)c3nc(C)c(Cc4ccc(Cl)cc4F)n3n2)n[nH]1	4.18 µM (active)
COCCOc1ccc2c(c1)ncn2-c1ccc2cccc(N3CCC(N)CC3)c2n1	23.5 µM (active)
Nc1nccc(Oc2ccc(NC(=O)c3c[nH]cc(-c4ccc(F)cc4)c3=O)cc2F)c1Cl	1.05 µM (active)
NC(=O)c1c(OCc2c(F)cc(Br)cc2F)nsc1NC(=O)NCCCCN1CCCC1	2.64 µM (active)
CC(=O)c1c(C)c2cnc(Nc3ccc(N4CCNCC4)cn3)nc2n(C2CCCC2)c1=O	20.9 µM (active)
CC1(O)CC(c2nc(-c3ccc4ccc(-c5ccccc5)nc4c3)c3c(N)nccn23)C1 (stereo unspecified)	0.662 µM (active)
C=CC(=O)Nc1cccc(Oc2nc(Nc3ccc(N4CCN(C)CC4)cc3OC)ncc2Cl)c1	2.35 µM (active)
COC(=O)Nc1ccc(-c2nc(N3CCOCC3)c3cnn(C4CCN(Cc5cccnc5)CC4)c3n2)cc1	1.18 µM (active)
Cc1cc(Nc2ncnc3ccc(-c4ccc(CNCCS(C)(=O)=O)o4)cc23)ccc1Oc1ccn2ncnc2c1	4.18 µM (active)
O=C(O)c1ccc2cc(-c3ccc(O)c(C45CC6CC(CC(C6)C4)C5)c3)ccc2c1	0.209 µM (active)
Cc1cc(CN2CCN(c3c(Br)cnc4nc(-c5ccc(N6CCN(C)CC6)cc5)[nH]c34)CC2)no1	2.35 µM (active)
Nc1cccc(-c2cc3c(Oc4cccc(O)c4)ncnc3[nH]2)c1	3.72 µM (active)
COc1cc(C(=O)N2CCC(N3CCN(C)CC3)CC2)ccc1Nc1ncc2c(n1)N(C)c1ccccc1C(=O)N2C	16.6 µM (active)
COc1cccc(-c2ccc(NC(=O)C3=C(C(=O)O)CCC3)c(F)c2)c1	3.72 µM (active)

Assay: qHTS of pediatric cancer cell lines to identify multiple opportunities for drug repurposing: Primary screen for U-2 OS cells (AID 1347096); also: nearly all actives have a fitted effect of over 50% in size;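 as to activity change, negative = cytotoxic: plate controls were DMSO wells for no effect and bortezomib positive control wells for full effect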
Conditions: U-2 OS viability, CellTiter-Glo luminescence, 48 h; series mostly up to 46 µM; activity change, negative = cytotoxic: at the top concentration
Summary of the method: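 Viability after 48 h compound treatment at 37C, 500-1,000 cells/well, read as ATP luminescence with CellTiter-Glo. Primary screens used 11-point (MIPE, 0.78 nM-46 µM) or 8-point (NPC, 0.59 nM-46 µM) final concentrations; follow-up screens used 11-point dilutions.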

SMILES	Potency	activity change, negative = cytotoxic [%]
COc1cc(OC2CCN(C)CC2)ccc1Nc1ncc2c(n1)n(C1CCCC1)c(=O)n2C	23.5 µM (active)	–
Fc1cc(-c2cccc3ncc(-c4cnn(C5CCNCC5)c4)nc23)cc(F)c1CN1CCOCC1	–	15.1
Cn1cc(-c2ccncc2)c(-c2ccc(OCc3ccc4ccccc4n3)cc2)n1	–	-7.79
COC(=O)[C@]12CCC(C)(C)C[C@@H]1[C@@H]1C(=O)C=C3[C@@]4(C)C=C(C#N)C(=O)C(C)(C)[C@@H]4CC[C@@]3(C)[C@]1(C)CC2	0.935 µM (active)	–
N#CCNC(=O)c1ccc(-c2ccnc(Nc3ccc(N4CCOCC4)cc3)n2)cc1	–	-0.194
CN(C)CCCN=c1c2ccccc2n(C)c2[nH]c(=O)n(C)c(=O)c12	–	9.38
O=C(Nc1nc2cccc(-c3ccc(CN4CCS(=O)(=O)CC4)cc3)n2n1)C1CC1	–	18.7
O=C(CCCCCCC(=O)Nc1ccc([C@H]2O[C@@H](CSc3nc(-c4ccccc4)c(-c4ccccc4)o3)C[C@@H](c3ccc(CO)cc3)O2)cc1)NO	–	15.9
Cc1cc(Nc2cc(CN3CCOCC3)c3nc(C)c(Cc4ccc(Cl)cc4F)n3n2)n[nH]1	–	15
COCCOc1ccc2c(c1)ncn2-c1ccc2cccc(N3CCC(N)CC3)c2n1	18.7 µM (active)	–
Nc1nccc(Oc2ccc(NC(=O)c3c[nH]cc(-c4ccc(F)cc4)c3=O)cc2F)c1Cl	–	10.3
COC(=O)C1=C(C)NC(C)=C(C(=O)OCCN2CCN(C(c3ccccc3)c3ccccc3)CC2)C1c1cccc([N+](=O)[O-])c1 (stereo unspecified)	–	-22.7
C=CC(=O)Nc1cccc(Oc2nc(Nc3ccc(N4CCN(C)CC4)cc3OC)ncc2Cl)c1	23.5 µM (active)	–
CN(C1CCc2c(c3ccccc3n2CC(=O)O)C1)S(=O)(=O)c1ccc(F)cc1 (stereo unspecified)	–	-10.3
COC(=O)Nc1ccc(-c2nc(N3CCOCC3)c3cnn(C4CCN(Cc5cccnc5)CC4)c3n2)cc1	–	17.1
O=C(O)c1ccc2cc(-c3ccc(O)c(C45CC6CC(CC(C6)C4)C5)c3)ccc2c1	–	11.7
Cc1cc(CN2CCN(c3c(Br)cnc4nc(-c5ccc(N6CCN(C)CC6)cc5)[nH]c34)CC2)no1	–	15
Nc1cccc(-c2cc3c(Oc4cccc(O)c4)ncnc3[nH]2)c1	–	17
COc1cc(C(=O)N2CCC(N3CCN(C)CC3)CC2)ccc1Nc1ncc2c(n1)N(C)c1ccccc1C(=O)N2C	–	0.601
